These results are taken from PubChem BioAssay (NCI).

Among the test systems are SR leukemia; RPMI-8226 leukemia; OVCAR-8 ovarian; OVCAR-5 ovarian; OVCAR-4 ovarian; SK-OV-3 ovarian; IGROV1 ovarian; OVCAR-3 ovarian; HS 578T breast; NCI/ADR-RES ovarian; T-47D breast; BT-549 breast; MDA-MB-435 melanoma; SW-620 colon; HCT-116 colon; HCC-2998 colon; KM12 colon; MDA-MB-468 breast; MCF7 breast.
Common to all, as to assay: NCI-60 one-dose screen, 48 h (100 = growth as untreated, 0 = no growth, -100 = all killed)
What all share (conditions): 10 µM unless noted

Molecules are shown by their SMILES. This is part of a sample that, as a whole, favours compounds with a hit. Of some 83,000 tested, about 20% had one in any assay.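 Compound tested at a single concentration for 48 hours in 96-well plates; a percent growth value below 10 was scored as active.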 A number with no mark means an inactive call. Active and inactive are the calls of the source.

In the case of `Cn1cc(-c2cc(N)n3nc(-c4cn(C)c5ncc(Br)cc45)cc3n2)c2cc(Br)cnc21`, the growth was -35.1% (active) with SR leukemia; 5.51% (active) in the experiment on RPMI-8226 leukemia; 14.6% in the experiment with OVCAR-8 ovarian; 70% with OVCAR-5 ovarian; -47.3% (active) with OVCAR-4 ovarian; 104% with SK-OV-3 ovarian. In addition, the growth was 43.5% in the experiment on IGROV1 ovarian; -68% (active) in the experiment with OVCAR-3 ovarian; 55.1% with HS 578T breast; 14.9% in the experiment with NCI/ADR-RES ovarian; -4.13% (active) with T-47D breast; 34.8% in the experiment on BT-549 breast. Besides, the growth is -37.8% (active) in the experiment with MDA-MB-435 melanoma; -68.6% (active) with SW-620 colon; -76.3% (active) in the experiment with HCT-116 colon; -38.3% (active) in the experiment on HCC-2998 colon; -3.78% (active) in the experiment on KM12 colon; -84.2% (active) with MDA-MB-468 breast.
Consider `Cn1cc(-c2cc3nc(-c4c[nH]c5ccc(Cl)cc45)cc(N)n3n2)c2ccccc21`, for which the growth with SR leukemia is 5.34% (active); in the experiment on RPMI-8226 leukemia, -38.7% (active); in the experiment on OVCAR-8 ovarian it was -64.7% (active); in the experiment with OVCAR-5 ovarian, -89.2% (active); in the experiment with OVCAR-4 ovarian, -67.4% (active); in the experiment with SK-OV-3 ovarian, -86.5% (active). For the same molecule, the growth in the experiment with IGROV1 ovarian is -53.1% (active); in the experiment with OVCAR-3 ovarian, -62.7% (active); in the experiment on HS 578T breast, -27.1% (active); with T-47D breast it was -73.9% (active); in the experiment on BT-549 breast, -74% (active); with MDA-MB-435 melanoma it was -84.7% (active). The growth in the experiment on SW-620 colon is -39.3% (active); in the experiment with MCF7 breast, -73.7% (active); in the experiment with HCT-116 colon, -88.3% (active); in the experiment on HCC-2998 colon it was -78% (active); in the experiment on KM12 colon, -70.3% (active); in the experiment on MDA-MB-468 breast, -73.5% (active).
As to `C#CCOc1ccc(/C=N/Nc2nc(-c3ccc(Cl)cc3)cs2)cc1OC`, the growth in the experiment with SR leukemia was 22.2%; in the experiment on RPMI-8226 leukemia it was 38.5%; in the experiment on OVCAR-8 ovarian it was 51.7%; with OVCAR-5 ovarian, 86.9%; in the experiment with OVCAR-4 ovarian, 54.2%; in the experiment with SK-OV-3 ovarian, 88.2%. The growth is 88.1% in the experiment with IGROV1 ovarian; 69.1% in the experiment with OVCAR-3 ovarian; 81.1% in the experiment with HS 578T breast; 46% in the experiment on NCI/ADR-RES ovarian; 36% with BT-549 breast; 44.1% in the experiment with MDA-MB-435 melanoma. Further, the growth in the experiment on SW-620 colon is 82.2%; in the experiment with MCF7 breast, 21.8%; in the experiment with HCC-2998 colon, 90.3%; with KM12 colon it was 61.8%; in the experiment on MDA-MB-468 breast, 42.1%.
In the case of `O=C(O)c1cccc(-c2ccc(/C=N/NC(=O)c3[nH]c4ccc(Br)cc4c3-c3ccccc3)s2)c1`, the growth in the experiment with SR leukemia is 24.1%; with RPMI-8226 leukemia it was 54.2%; in the experiment with OVCAR-8 ovarian, 44.9%; in the experiment on OVCAR-5 ovarian, 112%; with OVCAR-4 ovarian, 42%; in the experiment with SK-OV-3 ovarian, 103%. Further, the growth with IGROV1 ovarian was 37.9%; with OVCAR-3 ovarian, 22.3%; in the experiment on NCI/ADR-RES ovarian, -22.5% (active); in the experiment with T-47D breast it was 54.5%; in the experiment on BT-549 breast it was 49.3%; with MDA-MB-435 melanoma it was 10.4%. The growth in the experiment on MCF7 breast was 13.7%; with HCT-116 colon, 31.5%; with HCC-2998 colon, 49.9%; with KM12 colon, 21.6%; in the experiment with MDA-MB-468 breast, 15.7%.
Turning to `C=C1CC[C@@H]2[C@]3(C)COC(c4cn[nH]c4-c4ccc(OC)cc4)O[C@@H]3CC[C@@]2(C)[C@@H]1C/C=C1/C(=O)OCC1O` (stereo partly drawn), the growth is -29.9% (active) in the experiment on SR leukemia; -27% (active) in the experiment with RPMI-8226 leukemia; -3.29% (active) in the experiment with OVCAR-8 ovarian; -27.1% (active) in the experiment on OVCAR-5 ovarian; 3.78% (active) in the experiment on OVCAR-4 ovarian; 6.09% (active) in the experiment on SK-OV-3 ovarian. The growth is 17.1% with IGROV1 ovarian; 5.62% (active) in the experiment on OVCAR-3 ovarian; 16.7% in the experiment on NCI/ADR-RES ovarian; 6.85% (active) in the experiment on T-47D breast; -32.9% (active) in the experiment with BT-549 breast; -52.2% (active) in the experiment with MDA-MB-435 melanoma. The growth with MCF7 breast was 2.05% (active); in the experiment on HCT-116 colon it was -19% (active); with HCC-2998 colon, -24.2% (active); with KM12 colon, -5.21% (active).
For the molecule `COc1ccc(N2N=C(c3ccc4c(c3)OCO4)CC2c2cccc(NC(=O)CCNS(=O)(=O)c3ccc(Cl)cc3)c2)cc1` (stereo not drawn), the growth was 3.71% (active) in the experiment with SR leukemia; 23.2% with RPMI-8226 leukemia; 49.1% in the experiment with OVCAR-8 ovarian; 68.4% in the experiment with OVCAR-5 ovarian; 51.6% with OVCAR-4 ovarian; 46.1% in the experiment on SK-OV-3 ovarian. For the same molecule, the growth is 61.1% with IGROV1 ovarian; 61.8% in the experiment on OVCAR-3 ovarian; 13.4% in the experiment with HS 578T breast; 71.3% in the experiment with NCI/ADR-RES ovarian; 34.5% in the experiment with BT-549 breast; 41.1% in the experiment on MDA-MB-435 melanoma. Moreover, the growth with SW-620 colon was 55.8%; in the experiment with MCF7 breast it was 8.85% (active); in the experiment on HCT-116 colon, 26.9%; in the experiment on HCC-2998 colon it was 8.63% (active); with KM12 colon it was 21.2%; in the experiment on MDA-MB-468 breast it was 10.1%.
Consider `COc1ccc2[nH]c(O)c(N=NC(=O)COc3ccc(NC(=O)Nc4ccccc4)cc3)c2c1`, for which the growth with SR leukemia is 52.8%; in the experiment on RPMI-8226 leukemia it was 80%; with OVCAR-8 ovarian, 9.54% (active); in the experiment with OVCAR-5 ovarian it was 72.3%; with OVCAR-4 ovarian it was 19.7%; in the experiment on SK-OV-3 ovarian, 42.3%. Moreover, the growth with IGROV1 ovarian is 60.7%; in the experiment with OVCAR-3 ovarian, 65.5%; in the experiment on HS 578T breast, 14%; in the experiment on T-47D breast it was 27.1%; in the experiment with BT-549 breast, -36.4% (active); with MDA-MB-435 melanoma, 56.9%. In addition, the growth is 38.4% in the experiment with SW-620 colon; 23.7% in the experiment with MCF7 breast; 29.3% in the experiment with HCT-116 colon; 34.9% in the experiment on HCC-2998 colon; -46.2% (active) with KM12 colon; 13% in the experiment with MDA-MB-468 breast.
`CCOc1ccc(C(=O)NC(=S)Nc2ccc(S(N)(=O)=O)cc2)cc1`: the growth is 97.7% [100 µM] with SR leukemia; 102% [100 µM] in the experiment on RPMI-8226 leukemia; 89% [100 µM] in the experiment on OVCAR-8 ovarian; 103% [100 µM] in the experiment with OVCAR-5 ovarian; 84.7% [100 µM] in the experiment on OVCAR-4 ovarian; 102% [100 µM] in the experiment with SK-OV-3 ovarian. Besides, the growth in the experiment with IGROV1 ovarian was 96.4% [100 µM]; in the experiment with OVCAR-3 ovarian, 97.9% [100 µM]; in the experiment on HS 578T breast, 89.2% [100 µM]; in the experiment on T-47D breast it was 74.3% [100 µM]; in the experiment with BT-549 breast, 99.1% [100 µM]; in the experiment on MDA-MB-435 melanoma it was 99.1% [100 µM]. Also, the growth was 104% [100 µM] in the experiment with SW-620 colon; 97.6% [100 µM] in the experiment on MCF7 breast; 97.9% [100 µM] in the experiment with HCT-116 colon; 99.5% [100 µM] in the experiment with HCC-2998 colon; 97.8% [100 µM] in the experiment on KM12 colon; 83.9% [100 µM] in the experiment with MDA-MB-468 breast.
Turning to `COC(=O)/C=C/c1cccc2c1C(=O)NC(C)(c1cc3ccccc3oc1=O)N2` (stereo not drawn), the growth is 58.7% with SR leukemia; 82.6% with RPMI-8226 leukemia; 66.9% in the experiment with OVCAR-8 ovarian; 77.6% with OVCAR-5 ovarian; 70% with OVCAR-4 ovarian; 41.7% with SK-OV-3 ovarian. For the same molecule, the growth in the experiment on IGROV1 ovarian was 32%; with OVCAR-3 ovarian, 74.1%; with HS 578T breast, 72%; with T-47D breast, 51.4%; in the experiment with BT-549 breast, 58.2%; in the experiment on MDA-MB-435 melanoma, 78.2%. The growth in the experiment on SW-620 colon is 72.2%; in the experiment with MCF7 breast, 82.2%; in the experiment with HCT-116 colon, 44.6%; in the experiment on HCC-2998 colon, 74.4%; in the experiment on KM12 colon, 68.8%; with MDA-MB-468 breast it was 64.7%.
